The target in one assay is SNX29. Briefly: pooled miR-30 sensor sort-seq; sequence = guide strand. As to conditions: shRNA.
With TTTCTTTCGTAGGAGCTTGCGA, the sensor-assay potency score (higher = more potent) was -0.585.

As to TTCATCGTCTTTTATCCGGATG, the sensor-assay potency score (higher = more potent) was -0.658.

Consider TTGAGCACCTCGTTCTCTCTGG, for which the sensor-assay potency score (higher = more potent) was -0.561.

Sequence TTCTTCAGCAATTTCTCCCGGC came in with a sensor-assay potency score (higher = more potent) of 0.0945.

With TTGGACTTTGAGCACCTCGTTC, the sensor-assay potency score (higher = more potent) was -0.779.

In the case of TTCTTTCGTAGGAGCTTGCGAG, the sensor-assay potency score (higher = more potent) is -0.569.

AACTTCTCCATCAACACTCCAA yielded a sensor-assay potency score (higher = more potent) of 0.0779.

Regarding TAACTTGTGGTGCAAACTCCTG, the sensor-assay potency score (higher = more potent) was -1.57.

As for TACTTGTTTTGTAACTTGTGGT, the sensor-assay potency score (higher = more potent) came out at 0.289.

Sequence TTTTATCCGGATGTAGACCTGA gave a sensor-assay potency score (higher = more potent) of 0.194.

On to TTGACCTTCTCTTTTCAGCATC, for which the sensor-assay potency score (higher = more potent) was -0.863.

The next assay has as its target SNX32. Described as above. Particulars: shRNA.
In the case of TTCTGTAGCTTTTCCCTCGAAG, the sensor-assay potency score (higher = more potent) was -0.129.

On to TACTCCAACAGGAAGGTCCTCT, for which the sensor-assay potency score (higher = more potent) came out at 0.509.

For TTCGTGCATCGCAACTGTCTTC, the sensor-assay potency score (higher = more potent) was -0.785.

For the sequence TGAACAGTGAATTTCACCTTGT, the sensor-assay potency score (higher = more potent) was 0.317.

Turning to TTTGAGCTCCAGCTCTGCCAGC, the sensor-assay potency score (higher = more potent) is -1.19.

In the case of AATTTGAGGAAGCTCGTCCTTA, the sensor-assay potency score (higher = more potent) was -0.0375.

Regarding TAAGGAGCTGTCTCCCTGCAGA, the sensor-assay potency score (higher = more potent) is -1.06.

Take TTTCGAAAAGAGGAGACCCGGC: the sensor-assay potency score (higher = more potent) is -0.633.

With TTGAACAGTGAATTTCACCTTG, the sensor-assay potency score (higher = more potent) amounted to 0.337.

In the case of TGCGTCAGAAATCTCCACCTGT, the sensor-assay potency score (higher = more potent) was 0.185.

With TTAGCTGGTTGACTTCCTGTGT, the sensor-assay potency score (higher = more potent) was 0.0166.

For a further assay, the target named is SOCS2. The description is as above. As to conditions: shRNA.
Consider TATCCTTGCACATCTGAACATA, for which the sensor-assay potency score (higher = more potent) was -1.25.

Consider TTTGGCTTCATTAACAGTCATA, for which the sensor-assay potency score (higher = more potent) was -0.491.

For TTAGTAGGTAGTCTGAATGCGA, the sensor-assay potency score (higher = more potent) is -0.295.

TTCGAAGATTAGTTGGTCCAGC yielded a sensor-assay potency score (higher = more potent) of 0.103.

Turning to TATTGTTAGTAGGTAGTCTGAA, the sensor-assay potency score (higher = more potent) stood at 0.147.

For TTAACAGTCATACTTCCCCAGT, the sensor-assay potency score (higher = more potent) is -1.23.

Regarding TTTTCCGTCTTGGTATTCGATT, the sensor-assay potency score (higher = more potent) was -1.45.

In turn, TTGCACATCTGAACATAGTAGT gave a sensor-assay potency score (higher = more potent) of 0.207.

For the sequence TTCTCTTTTACATAGCTGCATT, the sensor-assay potency score (higher = more potent) was -0.899.

For the sequence TTAAGCTTGGATTTGACACATA, the sensor-assay potency score (higher = more potent) is -1.

Consider TAGTAGGTAGTCTGAATGCGAG, for which the sensor-assay potency score (higher = more potent) was -0.794.

For the sequence TAATCTTTTAGTCTTGTTGGTA, the sensor-assay potency score (higher = more potent) is -0.175.

For the next assay, the target named is SOHLH2. Described as above. As to conditions: shRNA.
Take TAGATTGTCAAACTGCGCCCAG: the sensor-assay potency score (higher = more potent) was -0.465.

Sequence TATCGTGTCTACATGGATCTTC displayed a sensor-assay potency score (higher = more potent) of 0.657.

In the case of TTTGAGGGACATGTTGTCCAGT, the sensor-assay potency score (higher = more potent) is -0.779.

In the case of TTGATGGAACTCTCACAGCTTC, the sensor-assay potency score (higher = more potent) was -0.632.

TATATTTCACATAATCAACTGT returned a sensor-assay potency score (higher = more potent) of 0.64.

Regarding TTTGATATTAGGTCTTTGGGTG, the sensor-assay potency score (higher = more potent) was -0.0455.

The values above are taken from the OligoGym collection.
Further: reference of the scale not given here.
